{"source": "paper PMC7826789", "about": "(International Journal of Molecular Sciences, 2021);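 also: KINOMEscan scanMAX binding as percent activity remaining versus control; lower means stronger binding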", "data": [{"system": "MYO3A", "settings": "Compound Concentration (nM):1000", "units": {"Percent Control": "%"}, "values": [{"smiles": "CCn1c(-c2nonc2N)nc2c(C#CC(C)(C)O)nc(OCCNC)cc21.Cl", "note": "[GSK949675]", "Percent Control": 100}, {"smiles": "Cl.O=S1CCN(Cc2ccc(-c3ccc4ncnc(Nc5ccc(OCc6ccccc6)c(F)c5)c4c3)o2)CC1", "note": "[GW576924A]", "Percent Control": 100}, {"smiles": "CCS(=O)(=O)c1ccc(OC)c(Nc2ncc(-c3cccc(OC)c3)o2)c1", "note": "[GW580509X]", "Percent Control": 97}, {"smiles": "Cl.c1ccc(Cc2nc3ccc(Nc4ncnc5ccccc45)cc3[nH]2)cc1", "note": "[GR269666A]", "Percent Control": 100}, {"smiles": "NS(=O)(=O)c1ccc(N/N=C2\\C(=O)Nc3ccc(C(=O)NCCc4c[nH]cn4)cc32)cc1", "note": "[GW300660X]", "Percent Control": 100}, {"smiles": "C/C(Nc1ccc(S(N)(=O)=O)cc1)=C1/C(=O)Nc2ccccc21", "note": "[GW335962X]", "Percent Control": 66}, {"smiles": "COc1ccccc1-c1cc(/C=C2\\C(=O)Nc3ncc(Br)cc32)cc(Br)c1O", "note": "[GW442130X]", "Percent Control": 75}, {"smiles": "NS(=O)(=O)c1ccc(N/N=C2\\C(=O)Nc3ccc(-c4cnco4)cc32)cc1", "note": "[GW276655]", "Percent Control": 77}, {"smiles": "CN(C)CCNC(=O)Nc1ccc(N(C)c2ccnc(Nc3ccc(CS(C)(=O)=O)cc3)n2)cc1.Cl", "note": "[GW830900A]", "Percent Control": 99}, {"smiles": "COc1ccc2[nH]c3c4[nH]c5ccc(OC)cc5c4c4c(c3c2c1)C(=O)NC4=O", "note": "[GW296115X]", "Percent Control": 81}, {"smiles": "COc1cc2ncnc(Nc3ccc4c(cnn4Cc4ccccc4)c3)c2cc1OC.Cl", "note": "[GW282449A]", "Percent Control": 100}, {"smiles": "NS(=O)(=O)c1ccc(N/N=C2\\C(=O)Nc3ccc(Cl)cc32)cc1", "note": "[GW280670X]", "Percent Control": 100}]}]}
